For 51 compounds, inhibition results are on record in ChEMBL document CHEMBL3433997, “St. Jude Leishmania screening dataset” (2016).

Holding throughout (type): functional
Assay [1] deals with Solute carrier family 2, facilitated glucose transporter member 1 (Homo sapiens) (UniProt P11166). Briefly: ST_JUDE_LEISH: Cytotoxicity at 2uM final concentration against transgenic Leishmania Mexicana promastigotes LmGLUT1 that are glucose transport deficient and complemented with the human glucose transporter GLUT1. Activity is measured by DNA content using SYBR green in vitro.
Solute carrier family 2, facilitated glucose transporter member 1 (Homo sapiens), sequence (P11166 whole entry): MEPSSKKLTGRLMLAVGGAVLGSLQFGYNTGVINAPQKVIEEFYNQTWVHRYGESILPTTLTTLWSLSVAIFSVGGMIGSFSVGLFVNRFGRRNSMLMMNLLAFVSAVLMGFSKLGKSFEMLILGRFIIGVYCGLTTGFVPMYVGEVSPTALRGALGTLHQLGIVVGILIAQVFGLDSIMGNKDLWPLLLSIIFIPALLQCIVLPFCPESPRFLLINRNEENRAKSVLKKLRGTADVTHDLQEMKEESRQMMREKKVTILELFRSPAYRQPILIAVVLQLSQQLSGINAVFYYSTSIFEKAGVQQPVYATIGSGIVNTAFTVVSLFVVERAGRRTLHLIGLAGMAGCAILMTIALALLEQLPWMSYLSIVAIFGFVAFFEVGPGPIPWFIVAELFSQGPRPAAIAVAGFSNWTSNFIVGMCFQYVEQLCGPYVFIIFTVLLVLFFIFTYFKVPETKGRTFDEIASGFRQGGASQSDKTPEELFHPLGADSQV

Assay [2] concerns the target Hexose transporter 1 (Plasmodium falciparum) (UniProt O97467). Briefly: ST_JUDE_LEISH: Cytotoxicity at 2uM final concentration against transgenic Leishmania Mexicana promastigotes LmPfHT that are glucose transport deficient and complemented with the Plasmodium falciparum hexose transporter. Activity is measured by DNA content using SYBR green in vitro.
The target of assay [3] is Glucose transporter (Leishmania mexicana) (UniProt O61059). As to the kind of experiment: ST_JUDE_LEISH: Cytotoxicity at 2uM final concentration against transgenic Leishmania Mexicana promastigotes LmGT2 that are glucose transport deficient and complemented with the L. Mexicana glucose transporter 2. Activity is measured by DNA content using SYBR green in vitro.

`CC(=O)Nc1ccc(CN2CCC(NC(=O)c3ccc(-c4cccc(C(F)(F)F)c4)s3)CC2)cc1`: the inhibition is 0.69% in assay [1], 0.42% in assay [2] and -4.9% in assay [3].

Turning to `COc1ccccc1NC(=O)c1cc(C(=O)c2cc(Cl)ccc2O)cn(-c2ccccc2OC)c1=O`, the inhibition in assay [1] turned out to be 5.19%; in assay [2] it was 5.3%; in assay [3] it was 4.07%.

With `COc1ccc(N2CCN(CCCCNC(=O)c3ccc(NC(=O)c4cccc(Cl)c4)cc3)CC2)c(OC)c1`, the inhibition in assay [1] turned out to be 3.81%; in assay [2] it was 0.48%; in assay [3] it was 4.97%.

`COc1cccc2cc(C(=O)N[C@@H](CC(C)C)C(=O)N[C@H](/C=N/NC(=O)N3CCN(C)CC3)CCc3ccccc3)oc12`: the inhibition worked out at 9.32% in assay [1], 11.9% in assay [2] and 8.39% in assay [3].

For `CC1(C)NC(N)=NC(=N)N1OCCOc1ccc(Cc2ccccc2)cc1`, the inhibition in assay [1] stood at 1.41%; in assay [2] it was 0.91%; in assay [3], 0.68%.

Consider `COc1cccc(Nc2nc(C)cc(NCc3ccc(-n4ccnc4)cc3)n2)c1`, for which the inhibition in assay [1] came out at 4.08%; in assay [2], 13.7%; in assay [3] it was 8.06%.

As for `CC(Oc1ccc(Cl)cc1Cl)c1nc(-c2ccc(NC(=O)c3ccco3)cc2)no1` (stereo not drawn), the inhibition was 2.46% in assay [1], 1.87% in assay [2] and -0.2% in assay [3].

With `CCN1C(c2ccc(Cl)cc2)C(CNCc2ccccc2O)CC1(C)CO` (stereo not drawn), the inhibition in assay [1] amounted to 8.9%; in assay [2], 7.62%; in assay [3] it was 4.57%.

On to `O=C(C=Cc1ccc(Cl)c(Cl)c1)NCCCCCN1CCCC(CCCNC(=O)c2sc3ccccc3c2Cl)C1` (stereo not drawn), for which the inhibition was 2.3% in assay [1], 1.22% in assay [2] and -0.49% in assay [3].

`COc1cccc(CNC[C@@H](O)[C@H](Cc2ccccc2)NC(=O)c2cc(OC(C)C)cc(N3CCCCS3(=O)=O)c2)c1`: the inhibition was 0.5% in assay [1], -0.88% in assay [2] and -0.67% in assay [3].

`Cc1cccc2nc(-c3cccc(-c4ccc(CNCc5ccc(S(C)(=O)=O)cc5)cc4)c3)[nH]c12`: the inhibition in assay [1] is 11.9%; in assay [2], 6.88%; in assay [3] it was 7.97%.

Consider `CCCc1cc(Cc2cnc(N)nc2N)cc(CC)c1O`, for which the inhibition in assay [1] was found to be 1.7%; in assay [2] it was 0.94%; in assay [3], 0.25%.

As to `Fc1cccc(COc2ccc(Nc3ncnc4sc(C#C[C@H]5CCCN5)cc34)cc2F)c1`, the inhibition in assay [1] was 0.5%; in assay [2], 2.54%; in assay [3], 0.52%.

Turning to `Cc1cccc2nc(-c3ccc(-c4ccc(CN5CCN(c6ccc(C#N)cn6)CC5)cc4)s3)[nH]c12`, the figures for the inhibition in assay [1], in assay [2] and in assay [3] were 5.16%, 6.3% and -0.38%, respectively.

`CC(C)CNCc1ccc(-c2cccc(CNC3CCN(Cc4ccccc4)CC3)c2)cc1`: the inhibition was determined as 3.21% in assay [1], 3.32% in assay [2] and 5.23% in assay [3].

`COc1ccc(N2CCN(CCc3ccc(NC(=O)c4ccc([N+](=O)[O-])cc4)cc3)CC2)c(OC)c1`: the inhibition in assay [1] was determined as 9.1%; in assay [2], 6.72%; in assay [3], 6.07%.

For the compound `O=C(Nc1cccc(-c2cccc(-c3nc4cc(F)ccc4[nH]3)c2)c1)c1c[nH]cn1`, the inhibition is -0.8% in assay [1], -0.5% in assay [2] and -1.75% in assay [3].

In the case of `Cc1ccccc1CCNC(=O)c1cnc(N2CCN(c3ccncc3)CC2)c(Cl)c1`, the inhibition came out at 79% in assay [1], 81.9% in assay [2] and 84.2% in assay [3].

`CCCC(C)Nc1nc(C)cc(N[C@@H](CC(C)C)C(=O)NCc2ccc(C)cc2)n1` (stereo partly drawn): the inhibition in assay [1] was found to be 3.04%; in assay [2], 4.01%; in assay [3], 0.38%.

Consider `CCOc1ccc2c(=NN=Cc3ccccc3F)cc(C)[nH]c2c1`, for which the inhibition in assay [1] was 1.77%; in assay [2], 1.33%; in assay [3] it was -0.43%.

Consider `CC(C)(C)CC(C)(C)c1ccc(O)c(CNC2CCCCC2)c1`, for which the values for the inhibition in assay [1], in assay [2] and in assay [3] were 1.96%, 2.09% and -0.74%, respectively.

As to `CC(C)c1nc2c(N)nc(N)nc2nc1N`, the values for the inhibition in assay [1], in assay [2] and in assay [3] were -0.33%, 0.25% and 1.01%, respectively.

Turning to `O=S(=O)(NCCN1CCCC1)c1ccc(-c2ccc(CNCc3ccccc3)cc2)cc1F`, the inhibition in assay [1] came out at 3.64%; in assay [2], 3.01%; in assay [3], 0.32%.

Turning to `COc1cccc(CNc2ncc(-c3ccsc3)c(-c3nccs3)n2)c1`, the inhibition was -0.5% in assay [1], 0.89% in assay [2] and -0.73% in assay [3].

In the case of `CC(C)Cc1ccc(N2CCN(CCCCNC(=O)c3ccc(NC(=O)c4cc(C(F)(F)F)cc(C(F)(F)F)c4)cc3)CC2)cc1`, the inhibition in assay [1] is 0.41%; in assay [2], 1.08%; in assay [3] it was -0.64%.

On to `CCOC(=O)c1sc(C(C)Nc2ccccc2)nc1-c1ccccc1` (stereo not drawn), for which the inhibition is 0.89% in assay [1], -0.3% in assay [2] and -1.6% in assay [3].

`COc1c(CN2CCCC2)cccc1-c1cc2c(-c3ccc(C(=O)O)c(C(C)C)c3)ccnc2[nH]1`: the inhibition was found to be 3% in assay [1], 2.05% in assay [2] and 2.09% in assay [3].

For the compound `Cc1cccc(-c2nn(-c3ccccc3)cc2C(=O)Nc2nnc(C)o2)c1`, the inhibition in assay [1] was -1.38%; in assay [2] it was -1.47%; in assay [3], 2.67%.

As to `CCc1ccc(C2CCN(CCCCNC(=O)c3ccc(NC(=O)c4ccc(Cl)cc4)cc3)CC2)c(OC(C)=O)c1`, the inhibition in assay [1] was found to be 3.29%; in assay [2] it was 3.47%; in assay [3] it was 3.54%.

Take `Nc1ncc(-c2ccsc2)cc1-c1nc2ccccc2[nH]1`: the inhibition stood at 2.86% in assay [1], 6.79% in assay [2] and 2.5% in assay [3].

Take `COCCN1CCC(NCC(C)(C)c2nc(-c3ccc(Cl)c(O)c3)c(-c3ccncc3)[nH]2)CC1`: the inhibition in assay [1] was found to be 4.86%; in assay [2], 8.59%; in assay [3], 6.49%.

For the compound `Cc1nc(C)c(-c2ccc(S(=O)(=O)c3ccc(Cl)cc3)cc2)c(O)c1Cl`, the inhibition worked out at 9.02% in assay [1], 5.86% in assay [2] and 7.16% in assay [3].

For `CC(CNC(=N)c1cccc(C(=N)NCC(C)Oc2cccc(C3CCCCC3)c2)n1)Oc1cccc(C2CCCCC2)c1` (stereo not drawn), the inhibition was 5.5% in assay [1], 4.37% in assay [2] and 0.74% in assay [3].

`O=C(/C=C/c1ccc(Cl)cc1Cl)N1CCC(CCN2CCC(c3c[nH]c4ccccc34)CC2)CC1`: the results for the inhibition in assay [1], in assay [2] and in assay [3] were 3.54%, 4.28% and 5.09%, respectively.

Regarding `Cc1cc(Nc2ccccc2)nc(NCCOc2ccccc2)n1`, the inhibition was 5.53% in assay [1], 8.42% in assay [2] and 2.95% in assay [3].

With `CCN1CCN(c2cc(C)c3cc(NC(=O)c4ccc(C(C)(C)C)cc4)ccc3n2)CC1`, the inhibition in assay [1] is -0.6%; in assay [2], 2.13%; in assay [3] it was 1.59%.

Regarding `c1cc(-c2ccc(CNCCCN3CCOCC3)cc2)cc(-c2nc3ccccc3[nH]2)c1`, the figures for the inhibition in assay [1], in assay [2] and in assay [3] were 1.09%, -0.33% and 2.29%, respectively.

With `CS(=O)(=O)c1cccc(-c2cnc(N)c3cc(-c4cccc(F)c4)ccc23)c1`, the inhibition in assay [1] was 1.57%; in assay [2] it was 1.63%; in assay [3] it was 0.94%.

Turning to `O=C(/C=C/c1ccc(Cl)c(Cl)c1)N1CCC(CNCc2cccc3cc[nH]c23)CC1`, the values for the inhibition in assay [1], in assay [2] and in assay [3] were 1.64%, 0.75% and 1.48%, respectively.

As to `Cc1[nH]c(C)c(-c2ccc(CCc3ccc(N)cc3)cc2)c(=O)c1Cl`, the inhibition in assay [1] amounted to 4.43%; in assay [2], 6.39%; in assay [3], 1.77%.

Turning to `Cc1cccc2nc(-c3cccc(-c4ccc(C(=O)NCc5nccn5C)cc4)c3)[nH]c12`, the inhibition is 1.94% in assay [1], 3.7% in assay [2] and 1.69% in assay [3].

For the compound `O=C(Nc1ccc(-c2ccc(-c3nc4cc(C(F)(F)F)ccc4[nH]3)cc2)cc1)Nc1ccc(F)c(F)c1F`, the inhibition in assay [1] was -0.4%; in assay [2], -0.22%; in assay [3], -1.44%.

For the compound `N=C(N)NCCCC(=O)NCC(N)=O`, the inhibition in assay [1] was 5.44%; in assay [2], 8.67%; in assay [3] it was 2.28%.

With `O=C(Nc1ccc(Oc2ccccc2)cc1)N(Cc1ccc(-c2cccc(CN3CCNCC3)c2)cc1)C1CCN(Cc2ccccc2)CC1`, the inhibition in assay [1] was 3.46%; in assay [2], 3.12%; in assay [3], 3.01%.

With `COc1ccc(-c2cnc3[nH]cc(-c4ccc(C(=O)O)cc4)c3c2)cn1`, the values for the inhibition in assay [1], in assay [2] and in assay [3] were -1.03%, 5.94% and 0.18%, respectively.

With `Cn1nccc1C(=O)NCCNCc1cccc(-c2ccc(-c3nc4ccccc4[nH]3)cc2)c1`, the inhibition in assay [1] was 0.23%; in assay [2], 0.79%; in assay [3] it was -1.98%.

In the case of `Cc1cc(N2CCCC2)nc(Nc2ccc(NC(=O)c3ccc4c(c3)OCO4)cc2)n1`, the inhibition in assay [1] was 13.5%; in assay [2] it was 3.61%; in assay [3], 5.78%.

As for `CCn1ccc2c(N3CCCCS3(=O)=O)cc(C(=O)N[C@@H](Cc3ccccc3)[C@H](O)CNC3CCCCC3)cc21`, the results for the inhibition in assay [1], in assay [2] and in assay [3] were 5.11%, 5.66% and 3.42%, respectively.

As to `NC1CCN(c2cnn(Cc3cccc(NC(=O)Nc4ccc(-c5ccccc5)cc4)c3)c(=O)c2Cl)CC1`, the inhibition was 1.64% in assay [1], 1.72% in assay [2] and 2.25% in assay [3].

On to `NCCCCc1c(-c2ccc(Cl)c(Cl)c2)[nH]c2ccc(Cl)cc12`, for which the figures for the inhibition in assay [1], in assay [2] and in assay [3] were -2.7%, -1.68% and -3.34%, respectively.

For the compound `CCCNCc1c(O)ccc2c(CNCCC)c(O)ccc12`, the inhibition in assay [1] was 0.17%; in assay [2] it was -0.89%; in assay [3], 0.49%.

As usually defined, the inhibition is the relative decrease from the control value, in per cent.
